# Reference: PubChem BioAssay AID493204 (National Center for Advancing Translational Sciences (NCATS), 2011)
# The list shows a part of the results. Results filed as inconclusive are left out. Active and inactive are the calls of the source. The call rests on the fitted dose curve; in most records, active means well fitted inhibition curve with a large enough effect; inconclusive means small, poorly fitted or top-dose-only effect; inactive means flat fitted curve, though single readings scatter.
# Target: Dual specificity protein kinase CLK4 (Homo sapiens) (UniProt Q9HAZ1)
# Assay: Confirmation Assay for Inhibitors of CDC-like Kinase 4 (Kinase-Glo Assay): SAR round 2
# Conditions: recombinant Clk4, Kinase-Glo ATP luminescence, 4.5 h
# Protocol: NIH Molecular Libraries Probe Production Centers Network [MLPCN] NIH Chemical Genomics Center [NCGC] MLPCN Grant: 1R03MH084827-01 Assay Submitter (PI): Tom Misteli NCGC Assay Overview: Clk4 (Invitrogen, cat# PV3839) was assayed using ATP and the RS repeat peptide (AnaSpec cat # 61722) as substrates. Following the Clk4 reaction, the remaining ATP levels were detected using Promega Kinase-Glo technology wherein the remaining ATP from the kinase reaction is detected using Ultra-Glo luciferase and D-luciferin which generates a bioluminescence signal from the ATP. The positive control for the assay was TG003 (Sigma-Aldrich, cat# 300801-52-9) which has been described as an inhibitor of Clk 4[1].
# NCGC Assay Protocol Summary: Two uL/well of substrate-buffer solution (100 uM RS peptide, 1 uM ATP, 25 mM Tris pH7.5, 10 mM MgCl2, 0.5 mM EGTA, 2.5 mM DTT, 0.01% Triton X-100 final concentration) was dispensed into 1536-well, assay plates (Greiner, solid white medium-binding plates) with Aurora Discovery BioRAPTR Flying Reagent Dispenser (FRD; Beckton-Dickenson). Using a Kalypsys pin tool equipped with a 1536-pin tool, 23 nL of compound solution was transferred to the assay plate. […] Luminescence was detected with the ViewLux plate reader (Perkin Elmer, Waltham, MA) after 5 min incubation using a 5 second exposure time and 2x binning.
# Chain of Dual specificity protein kinase CLK4 (Homo sapiens) (Q9HAZ1 whole entry, looked up): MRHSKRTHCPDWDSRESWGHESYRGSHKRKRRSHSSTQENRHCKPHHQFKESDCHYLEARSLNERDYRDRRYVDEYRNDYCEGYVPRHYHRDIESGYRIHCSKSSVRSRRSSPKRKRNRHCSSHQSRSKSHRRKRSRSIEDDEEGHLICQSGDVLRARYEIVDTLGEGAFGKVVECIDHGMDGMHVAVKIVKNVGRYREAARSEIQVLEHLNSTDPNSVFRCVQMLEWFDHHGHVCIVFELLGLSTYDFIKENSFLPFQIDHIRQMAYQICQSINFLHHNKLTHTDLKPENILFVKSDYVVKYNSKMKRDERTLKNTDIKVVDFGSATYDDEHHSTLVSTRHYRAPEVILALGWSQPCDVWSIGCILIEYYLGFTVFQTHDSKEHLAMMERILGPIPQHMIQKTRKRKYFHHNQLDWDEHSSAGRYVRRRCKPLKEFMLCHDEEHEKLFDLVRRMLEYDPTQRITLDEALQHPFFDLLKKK
row,SMILES,Potency
1,c1nc(N2CCOCC2)c2cc(-c3ccc4c(c3)OCO4)ccc2n1,104 nM (active)
